Records with an inconclusive call do not appear. A number with no mark means an inactive call. The source made the active and inactive calls. Calls follow the shape of the dose curve; as a rule, active = well fitted cell-killing curve with a large enough effect in the repeat runs; inconclusive = weak or mixed curves, or effect the other way; inactive = flat fitted curve, though single readings scatter.
% is scaled to controls: 0 for no effect and ±100 for the full control effect; potency is read from the fitted curve at half-maximal effect.

The test can be described thus: qHTS RealTime-Glo MT Cell Viability Assay in HepG2 cells - 40 hour (AID 1224870). Also: nearly all actives have a fitted effect of over 50% in size. The following applies: RealTime-Glo luminescence; series mostly up to 76.8 µM; activity change, negative = cytotoxic: at the top concentration. The text has this:
National Center for Advancing Translational Sciences [NCATS]
NIH Chemical Genomics Center [NCGC]
U.S. Environmental Protection Agency [EPA]
National Institutes of Environmental Health Sciences [NIEHS]
National Toxicology Program [NTP]
U.S. Food and Drug Administration [FDA]
Measure of cell viability is critical in the cell-base assay. Analysis of cell viability is necessary for the characterization of cell responses to cytotoxic drugs and environmental stress. A RealTime-Glo MT Cell Viability Assay to monitor cell viability in real time of continues cell culture during 40 hours of compound treatment was used to screen Tox21 10K library compounds in HepG2 cells. The RealTime-Glo MT Cell Viability Assay is a nonlytic, homogeneous, bioluminescent method to measure cell viability in real time using a simple, plate-based method. The assay involves adding NanoLuc luciferase and a cell-permeant prosubstrate to cells in culture. Viable cells reduce the proprietary prosubstrate to generate a substrate for NanoLuc luciferase. This substrate diffuses from cells into the surrounding culture medium, where it is rapidly used by the NanoLuc Enzyme to produce a luminescent signal. The signal correlates with the number of viable cells, making the assay well suited for cytotoxicity studies.
Tox21 Assay Protocol Summary:
The mixture of HepG2 cell suspension and reagents were dispensed at 600cells/6 ul/well in 1536-well tissue culture treated black solid bottom plates using a Multidrop dispenser. After the assay plates were incubated at a 37 C/5% CO2 incubator for 5 hours, 23 nL of compounds dissolved in DMSO, positive and negative controls was transferred to the assay plate by a pintool work station. The plates were incubated at 37 C for 40 hours. The luminescence intensity were measured at 0h, 8h, 16h, 24h, 32h and 40h time points using ViewLux plate reader during compound treatment.
On to `O=C(O)CCCl`, for which the “activity change, negative = cytotoxic” value was -1.41%.
For `Nc1ccccc1S(=O)(=O)O`, the “activity change, negative = cytotoxic” value was -0.799%.
For `CCOC(C)(C)C`, the “activity change, negative = cytotoxic” value is -0.77%.
The same measure, in the same setting: the same measure for `CN1CCCC1`: -1.56%; for `CC/C=C\CC/C=C/C(OCC)OCC`: -0.447%; for `CCN(CC)CCOCCOC(=O)C1(c2ccccc2)CCCC1`: 0.548% [at 35.3 µM].
Consider `CS(=O)(=O)O`, for which the “activity change, negative = cytotoxic” value is -1.74%.
Take `CCCCOCCOCCOCc1cc2c(cc1CCC)OCO2`: the Potency entry was “inactive”.
In the case of `CC(C)NC(=O)NC(C)C`, the “activity change, negative = cytotoxic” value is -0.145%.
For `COC(C)(C)CCCC(C)CC=O` (stereo not given), the “activity change, negative = cytotoxic” value is 0.932%.
Consider `C[C@H](NC(CCc1ccccc1)C(=O)O)C(=O)N1CCC[C@H]1C(=O)O` (stereo not given in full), for which the “activity change, negative = cytotoxic” value is 0.362% [at 35.3 µM].
On the same count and under the same terms, the figure for `CC(C)CNCC(C)C` is 0.541%.
As for `Cc1nc2c([nH]1)c(=O)n(C)c(=O)n2Cc1ccco1`, the “activity change, negative = cytotoxic” value is -2% [at 35.3 µM].
On the same count and under the same terms, the same measure for `CO[C@]12C[C@@H](COC(=O)c3cncc(Br)c3)CN(C)[C@@H]1Cc1cn(C)c3cccc2c13`: -1.18% [at 35.3 µM]; for `CN(C(=O)c1c(O)c2ccccc2n(C)c1=O)c1ccccc1`: 0.945% [at 35.3 µM].
For the compound `O=C1NC(=O)[C@@]2(CCOc3ccc(F)cc32)N1`, the “activity change, negative = cytotoxic” value is -0.917% [at 35.3 µM].
For `Nc1cc(=O)[nH]c(N)n1`, the “activity change, negative = cytotoxic” value is 3.91% [at 35.3 µM].
As to `CCCC(=O)O[C@]1(C(=O)CO)CC[C@H]2[C@@H]3CCC4=CC(=O)CC[C@]4(C)[C@H]3[C@@H](O)C[C@@]21C`, the “activity change, negative = cytotoxic” value is 0.669% [at 35.3 µM].
The same measure, in the same setting: the figure for `CCN(Cc1ccncc1)C(=O)C(CO)c1ccccc1` (stereo not given) is 0.839% [at 35.3 µM].
On the same count and under the same terms, the same measure for `CCOC(=O)[C@H](CCc1ccccc1)N[C@@H](C)C(=O)N1[C@H](C(=O)O)C[C@@H]2CCC[C@@H]21`: 1.78% [at 35.3 µM].
On the same count and under the same terms, the figure for `Cc1c(O)cccc1O` is 0.465%.
With `CN(C)CCCN1c2ccccc2CCc2ccc(Cl)cc21`, the Potency was 43.6 µM (active).
In the case of `COC(=O)NN`, the “activity change, negative = cytotoxic” value was 2.74%.
Consider `CC/C=C\CC/C=C/CO`, for which the “activity change, negative = cytotoxic” value is 5.91%.
The same measure, in the same setting: the same measure for `COc1ccc2c(c1)CCCC2=O`: 2.07% [at 35.3 µM].
Same read-out and setting: the same measure for `C[N+](C)(C)CC(O)CC(=O)[O-]` (stereo not given): -3.28% [at 35.3 µM]; for `C1CN(CCOCCN2CCOCC2)CCO1`: 0.423%; for `CC(C)(C)c1nnc(NS(=O)(=O)c2ccccc2)s1`: 0.198% [at 35.3 µM].
On to `CN(C)CCCSc1ccccc1NC(=O)/C=C/c1ccccc1`, for which the “activity change, negative = cytotoxic” value is -2.41% [at 35.3 µM].
On the same count and under the same terms, the figure for `Cc1sccc1Br` is 1.3% [at 35.3 µM]; for `CCSC(=O)N(CC(C)C)CC(C)C` it is 1.6%.
As for `OC1CCCCC1c1ccccc1` (stereo not given), the “activity change, negative = cytotoxic” value is 0.319%.
`CCOC(=O)CCC(C)=O`: the “activity change, negative = cytotoxic” value is 3.05%.
Regarding `N=c1nc(N2CCCCC2)cc(N)n1O`, the “activity change, negative = cytotoxic” value is 3% [at 35.3 µM].
For the compound `CN(C)CCCNCCCN(C)C`, the “activity change, negative = cytotoxic” value is 5.32%.
As to `CC(=O)c1ccccc1O`, the “activity change, negative = cytotoxic” value was 6.44%.
Consider `NS(=O)(=O)c1cc(C(=O)O)cc(N2CCCC2)c1Oc1ccccc1`, for which the “activity change, negative = cytotoxic” value was 4.9% [at 35.3 µM].
On the same count and under the same terms, the same measure for `CC(C)=CCCC(C)CC(=O)O` (stereo not given): 7.9%; for `CC(C)(c1ccc(O)cc1)c1ccc(O)cc1`: -0.502%.
On the same count and under the same terms, the same measure for `Nc1c[n+](N2CCOCC2)no1`: 0.0095% [at 35.3 µM].

Source of the values: PubChem BioAssay (Tox21).
